Assay outcomes (PubChem)
Sampled rows, rich in hits. Any-hit rate of the full collection: about 3.7%.
esBAF inh = SWI/SNF esBAF complex inhibition; mouse ES cells, Bmi1-luciferase knock-in reporter, 24 h; 100% = twice the neutral-well signal; reporter increase, % at 12.5 µM; hit rate 2% among 350,000; in the data active means activation above about 40%; inconclusive means no clear call, values can overlap the other calls;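 further: 0% = median of the plate's neutral control wells and 100% = double that signal; a rise in the Bmi1 reporter signal indicates esBAF inhibition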
Wnt act = activates Wnt/beta-catenin signaling in a reporter cell assay | AID 743398 | hit rate 1.2% among 300,000 | activator, plate reader | activation, % at 9.35 µM; in the data active means activation above about 30%, passing the limit was not always enough; inconclusive means no clear call, values can overlap the other calls;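 further: 0% = neutral control wells and 100% = positive control wells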
Ecoli rRNA inh = inhibitors of bacterial rRNA selective over humanized ribosomes | E. coli WT GFP vs humanized-ribosome RFP mutants, fluorescence, 24 h; hits give low values; DMSO median 0, no signal -100 | GFP signal change (wild-type ribosome), % (no concentration beside the values) | hit rate 1.6% among 350,000;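 active means significant combined selectivity score with lowered wild-type GFP, culture density cut under 30%, mutant RFP and density less affected; inactive means any of these conditions unmet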
MLL AF4-AF9 inh = blocks AF4 peptide binding to human AF9; inhibition, % at 10 µM; hit rate 0.47% among 350,000; AlphaScreen, biotin-AF4 peptide binding to FLAG-AF9; P42568; AID 651704;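 active means every replicate reaching a set inhibition limit, whatever the replicate mean, cut at about 25% in these data; inconclusive means mean inhibition reaches that limit but some replicates miss it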;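 further: 0% = plate neutral control median and 100% = total signal loss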
Target sequence (P42568 whole entry, looked up): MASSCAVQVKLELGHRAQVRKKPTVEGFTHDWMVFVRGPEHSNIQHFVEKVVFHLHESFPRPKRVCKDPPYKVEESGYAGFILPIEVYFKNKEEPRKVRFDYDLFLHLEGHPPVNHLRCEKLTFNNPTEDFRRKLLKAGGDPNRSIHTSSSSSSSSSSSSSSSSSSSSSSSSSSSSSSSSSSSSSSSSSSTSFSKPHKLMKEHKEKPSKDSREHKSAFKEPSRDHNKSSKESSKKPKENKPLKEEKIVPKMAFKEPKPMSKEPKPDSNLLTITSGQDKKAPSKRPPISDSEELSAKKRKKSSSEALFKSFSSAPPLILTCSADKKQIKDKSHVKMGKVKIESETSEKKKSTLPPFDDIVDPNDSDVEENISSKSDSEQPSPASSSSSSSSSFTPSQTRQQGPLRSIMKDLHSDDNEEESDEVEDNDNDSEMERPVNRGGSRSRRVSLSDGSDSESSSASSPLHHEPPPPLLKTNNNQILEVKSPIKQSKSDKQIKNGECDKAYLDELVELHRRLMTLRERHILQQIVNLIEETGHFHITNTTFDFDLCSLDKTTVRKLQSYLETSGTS
MITF act = activators of MITF-driven TRPM1 promoter activity in SK-MEL-5 cells | SK-MEL-5 TRPM1-promoter luciferase, 24 h; % of positive control, neutral wells = 0 | activation, % at 12.5 µM | hit rate 0.75% among 300,000;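 active means mean activation of at least 80% with every replicate also reaching 80%; inconclusive means mean reaches 80% but some replicate falls short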;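 further: 0% = neutral control wells and 100% = parthenolide positive control wells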
* hit, by the source's call; ? = inconclusive; . = not tested or not shown.

SMILES	esBAF inh	Wnt act	Ecoli rRNA inh	MLL AF4-AF9 inh	MITF act
NC(=O)C1CCCN(C(=O)c2ccc(-c3cccc(Cl)c3Cl)o2)C1 (stereo not given)	75*	38*	-13	-19	80
CCCC(=O)Nc1ccc2c(c1)OC[C@H](C)N(C(=O)c1cccnc1)C[C@@H](C)[C@H](OC)CN(C)C2=O	-1	.	1	-1	.
Cc1nn(C(=O)CNC(=O)c2ccccc2)c(C)c1C	.	0	4	-1	6
COC(=O)c1c(C)[nH]c(C(=O)OCC(=O)c2ccc(C)s2)c1C	.	-1	-20*	-2	89*
O=C(COc1ccccc1-c1ccccc1)N/N=C/c1cccnc1	.	-1	-35	5	-11
COc1ccc(S(=O)(=O)NNC(=O)C(=O)NNc2ccccn2)cc1	-7	-2	-31*	0	-1
CCCCOc1nc(N2CCOCC2)nc(C)c1[N+](=O)[O-]	.	0	-6	2	6
O=C1/C(=C/c2cccc([N+](=O)[O-])c2)Oc2cc(O)ccc21	-1	-9	16	-4	18
O=C(N/N=C/c1ccc[nH]1)c1cc(-c2cccs2)nc2ccccc12	0	-1	-24*	18	-3
CC(C)c1ccc(NC(=S)NN2CCOCC2)cc1	.	-3	-8	1	50
CC(=O)c1c(C)[nH]c(C(=O)OCc2ccccc2)c1C	40*	26	-8	2	50
O=C(O)c1cc([N+](=O)[O-])ccc1NCCO	.	-2	.	.	10
NC(=O)[C@@H]1CCCCNc2c(F)cc([N+](=O)[O-])cc2C(=O)N[C@@H](CCCN=C(N)N)C(=O)NCC(=O)N1	4	1	0	20	13
CCCCNCc1nc2ccccc2c(=O)[nH]1	.	-1	10	3	-7
CSc1ccccc1NC(=O)c1cc2ncc(Br)cn2n1	55*	35*	12	-5	73
CCCC#Cc1ccc([C@@H]2[C@H](CO)N3C(=O)CN(C(=O)c4ccccc4)C[C@@H]23)cc1	.	.	2	3	.
COc1cccc(NC(=O)CN(C)CC(=O)Nc2ccc3c(c2)OCO3)c1	5	-4	-2	-1	-5
COCc1ccc(C(=O)N(C)CC2CCCN(CCc3ccc(OC)cc3)C2)o1 (stereo not given)	50*	17	3	-1	63
NC(=O)C1Cc2ccccc2CN1C(=O)c1cc(C2CC2)nn1-c1ccccc1 (stereo not given)	0	2	-21*	1	-4
COc1ccc(CCN2CCCC(CN(C)C(=O)c3cc(C)oc3C)C2)cc1 (stereo not given)	72*	?	4	1	75
COc1ccc(NC(=O)Nc2ccc3c(c2)[C@H]2C[C@H](CC(=O)N4CCOCC4)O[C@@H](CO)[C@H]2O3)cc1	1	.	2	.	.
c1cncc(CSc2ccc(-c3cccnc3)nn2)c1	24	5	0	0	23
CCc1nnc2c3cnn(-c4ccccc4)c3ncn12	64*	?	.	.	99*
CNC(=O)c1ccsc1NC(=O)c1ccc(Cl)s1	16	-2	-28*	-3	.
CCOC(=O)c1ccc(CC(=O)c2oc3cc(O)ccc3c2C)o1	7	-1	-22*	5	-3
SMILES	esBAF inh	Wnt act	Ecoli rRNA inh	MLL AF4-AF9 inh	MITF act
Cc1nn(CC(=O)Nc2ccccn2)c(=O)c2ccccc12	-4	-4	.	.	8
Oc1c(/C=N/c2ccccn2)sc2ccccc12	?	52*	5	10	16
COc1cc(OC)c(C(=O)NCc2ccco2)cc1OC	0	-1	2	-7	.
Cc1ccc(-c2noc(C3CCCN(C(=O)c4c(F)cccc4F)C3)n2)cc1 (stereo not given)	9	.	.	.	-5
N#Cc1c(NC(=O)c2ccc(Cn3cc(Br)cn3)o2)sc2c1CCCCC2	44*	.	.	.	23
N#Cc1ccccc1OCC(=O)NC1CCCCCC1	46*	1	-16	0	.
COc1cccc(C(=O)O/N=C(\N)c2ccc([N+](=O)[O-])cc2)c1	55*	.	.	.	15
CCOC(=O)c1[nH]c2ccccc2c1N=CN(C)C	.	.	.	.	-9
O=C(Nc1ccc(F)cc1)N1CCOCC1	.	.	.	.	2
CN(C)Cc1cc2ccccc2c2c1COC2	5	3	13	32*	0
Cc1cccc(NC(=O)c2ccco2)c1C	0	2	11	1	.
Cc1ccc(C2/C(=C(/O)c3cnn(-c4ccccc4)c3C)C(=O)C(=O)N2CCN2CCOCC2)o1 (stereo not given)	50*	.	.	.	20
CCOc1nc(NCc2ccco2)nc(Nc2ccccc2F)n1	67*	.	.	.	76
COc1cccc(CN=c2c([N+](=O)[O-])nn(-c3ccccc3C)n2O)c1	.	-3	5	4	-20
CC(=O)NC(=S)Nc1ccc(NC(=S)NC(=O)/C=C/c2ccco2)cc1	.	-1	-12	0	-11
CCOC(=O)C1CCN(C(=O)COC(=O)CNS(=O)(=O)c2ccc(SC)c([N+](=O)[O-])c2)CC1	1	-1	5	8	0
O=C(COc1ccc(Cl)cc1Cl)c1ccc[nH]1	?	33*	-31*	16	72
Cc1ncc(CN2CCCC(C(=O)Nc3ccc(-c4cccc(F)c4)cc3)C2)s1 (stereo not given)	-8	-1	-31*	1	-5
Cn1c(Cn2nnc3ccccc32)nnc1SCC(=O)N1c2ccccc2Sc2ccccc21	-4	0	-1	4	-5
O=C(O)c1ccc(N/N=C/c2cccc(C(F)(F)F)c2)cc1	92*	25	-16	-1	110*
CC(=O)Nc1ccc(/C(C)=N/NC(=O)c2ccc(COc3ccccc3Cl)o2)cc1	3	-2	-30*	1	.
O=C(Nc1ccc(F)c(Cl)c1)c1cc(C2CCCN(S(=O)(=O)c3cccs3)C2)on1 (stereo not given)	11	-1	-10	-1	.
COc1ccc(C(O)P(=O)(OC(C)C)OC(C)C)cc1OC (stereo not given)	.	1	11	-6	-3
COc1cccc(NC(=O)N2CC3(C2)[C@H](c2ccccc2)[C@H](CO)N3C(C)=O)c1	.	.	4	3	.
O=C(COC(=O)c1cccs1)Nc1ccc(Cl)cn1	-4	1	0	-2	1
SMILES	esBAF inh	Wnt act	Ecoli rRNA inh	MLL AF4-AF9 inh	MITF act
C#CCOCCOCCOCCNc1nc(N2CCN(C(=O)C([C@@H](C)O)n3cc([C@@H](N)CCCCN)nn3)CC2)nc(N2CCN(C(=O)[C@H](CCC(=O)O)n3cc([C@@H](N)[C@H](C)CC)nn3)CC2)n1 (stereo not given in full)	2	-1	12	2	3
COc1ccc(N/C=C\C(=O)c2ccc(Br)cc2)cc1OC	.	0	.	.	46
COc1ccc(S(=O)(=O)N(C)C[C@@H]2Oc3ccc(NC(=O)NC(C)C)cc3CC(=O)N([C@H](C)CO)C[C@@H]2C)cc1	-2	.	-1	0	.
CCc1ccc2c(c1)C(c1ccncc1)=NNC(c1ccccc1)=N2	48*	15	1	3	24
CC(C)C(NC(=O)CN(c1ccc2c(c1)OCCO2)S(=O)(=O)c1ccccc1)C(C)C	-10	-3	-26	-1	.
CCN(CC)C1=CC(=[N+]2CCCC2)CC(C)(C)C1	.	-3	.	.	-46
